The whole screen tested about 2,100 compounds, of which about 300 (14%) were called active. Inconclusive results (about 2%) are left out. These entries were drawn from the full list. Potency and affinity values are given separately. Values without a mark were called inactive.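 The calls were made as follows: active = every replicate test run called active, with the signal falling and half-maximal concentration within twice the top valid dose; inconclusive = the replicate test runs disagree in their calls; inactive = every test run inactive, including effects in the opposite direction.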
Test: reduced cellular PGC1a acetyl-lysine signal – cell-based, cherry-picked samples, dose response (AID 720514);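 also: 0% = neutral control wells and -100% = positive control wells; actives lower the acetylation signal so they count as inhibitors of PGC1a acetylation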
Settings: U2OS PGC1a acetylation, AlphaLISA, overnight; series mostly up to 19.5 µM; activity change, negative = inhibition: at the top concentration

| Compound | activity change, negative = inhibition |
| --- | --- |
| CCC(C)(C)n1nnnc1C(c1ccccc1OC)N1CCSCC1 (stereo unspecified) | 97.3% |
| CC(NS(=O)(=O)c1ccccc1Cl)C1CC2CCC1C2 (stereo unspecified) | 144% |
| C/C=C(/C)C(=O)O[C@@H]1c2cc(OC)c(OC)c(OC)c2-c2c(cc3c(c2OC)OCO3)C[C@H](C)[C@]1(C)O | 111% [at 5 µM] |
| O=C(CCc1nc2ccccc2c(=O)[nH]1)Nc1ccc(N2CCCCC2)cc1 | 77.8% |
| Cn1ncc(C(=O)Nc2ccc(Cl)cc2)c1C(F)(F)F | 17.4% |
| O=C(CCCc1nc(-c2ccccc2Cl)no1)NCc1cccnc1 | 124% [at 10 µM] |
| O=C(NCc1cccnc1)c1ccc(NC(=O)c2ccc(Br)cc2)cc1 | 240% |
| COc1cccc(N(CC(=O)NCc2cccnc2)S(C)(=O)=O)c1 | 57.6% |
| O=C(CCCCCN1C(=O)c2cccc3cccc(c23)C1=O)NCc1cccnc1 | 237% |
| O=C(Cc1ccc(Cl)cc1)c1c[nH]c(C(=O)NCc2cccnc2)c1 | 94.9% |
| O=C(NCc1ccccc1)C1Cc2c(-c3ccc(Cl)cc3)ccnc2O1 (stereo unspecified) | 40.4% |
| CN(C)CC(O)c1ccc(C=Cc2ccc(Cl)cc2)cc1 (stereo unspecified) | 40% [at 5 µM] |
| CC(=O)Nc1ccc(NC(=O)CN(c2cccc([N+](=O)[O-])c2)S(C)(=O)=O)cc1 | 251% |
| COc1ccc(CCn2c(-c3ccc(OC)cc3)nc3c(c(=O)c4ccccc4n3C)c2=O)cc1 | 44.1% [at 10 µM] |
| COc1ccccc1/C=C1\SC(=O)N(CCC(=O)NCCCn2ccnc2)C1=O | 145% [at 10 µM] |
| CCN(CC)C(=O)CSc1nnc2nnc3cc(Cl)ccc3n12 | 43.8% |
| COc1ccccc1NC(=O)c1ccc(NC(=O)CNC(=O)c2ccc(OC)c(OC)c2)cc1 | 42.6% |
| COC(=O)c1ccc(NC(=O)c2cccnc2)cc1 | 224% [at 10 µM] |
| COc1ccc(-c2csc3nc(C)nc(N4CCC(C)CC4)c23)cc1OC | 76.6% |
| COc1ccc(Nc2nnc(C)c3ccccc23)cc1 | 103% |
| COc1ccc(Nc2nnc(-c3ccc(C(N)=O)cc3)c3ccccc23)cc1 | 160% |
| O=C(Cc1ccccc1)Nc1cccc(-c2nc3ncccc3o2)c1 | 67.1% |

| Compound | activity change, negative = inhibition |
| --- | --- |
| CC1CC(NS(=O)(=O)c2cccs2)CC(C)(C)C1 (stereo unspecified) | 194% |
| COc1ccc(Nc2nc(N)c(C(=O)c3ccc(OC)cc3)s2)cc1 | 47.2% |
| Nc1c(C(=O)Nc2ccccc2)sc2ncc([N+](=O)[O-])cc12 | 63.9% |
| OC1CCCC1NCc1ccnc2cc(Cl)ccc12 (stereo unspecified) | 217% |
| Cc1ccc(Nc2nnc(C)c3ccccc23)c(C)c1 | 71.2% |
| COc1ccc(OC)c(C(=O)/C=C/c2ccccc2C(F)(F)F)c1 | 89.2% |
| C[C@@H]1CN([C@H](C)CO)C(=O)c2c(c3ccccc3n2C)-c2ccccc2CO[C@@H]1CN(C)C(=O)Nc1cccc(C(F)(F)F)c1 | 80.6% |
| COc1cc(-c2cnc3c(NC(C)=O)cc(-c4ccccc4CN(C)C)cn23)cc(OC)c1OC | 70% |
| Cn1c(CN2CCCC2)nc2cc(NC(=O)COc3ccc(Cl)cc3)ccc21 | 35.3% |
| C=CCS(=O)(=O)c1nc2ccccc2s1 | 95.6% [at 10 µM] |
| Cc1cc(C)nc(NC(=O)c2c(-c3ccccc3Cl)noc2C)n1 | 49.6% |
| COc1ccc(-c2cc(-c3ccccc3O)[nH]n2)cc1OC | 80.7% |
| COc1cc(-c2nnn(CC#N)n2)ccc1OCc1ccccc1 | 376% |
| COc1ccccc1NC(=O)N1C[C@@H]2N[C@H](C1)C2c1ccc(/C=C/c2ccccc2)cc1 (stereo partly specified) | 42.9% [at 10 µM] |
| O=C(C1CCC1)N1CCN(S(=O)(=O)c2ccccc2)CC1 | 90.3% [at 10 µM] |
| O=C(Nc1ccccc1)C1=C[C@@H](c2ccc(C(F)(F)F)cc2)C[C@@H](OCc2ccc(CO)cc2)O1 | 107% |
| COC(=O)C[C@H]1c2cc(C(F)(F)F)ccc2S(=O)(=O)N1Cc1ccc(OC)cc1 | 62.4% |
| Cc1nnc(NCc2ccccc2)c2ccccc12 | 123% |
| O=C(CC1CC1)N[C@H]1CC[C@H](CCNS(=O)(=O)c2ccc(Cl)cc2)O[C@H]1CO | 42.8% |
| CC(=O)c1cc(-c2ccccc2)n(CCC(=O)NC2CCCCC2)c1C | 58.1% |
| O=C(c1cc(C2CC2)on1)N1CCCC(N2CCN(c3cccc(C(F)(F)F)c3)CC2)C1 (stereo unspecified) | 45.6% |
| COc1cc2cc(-c3ccc(O)cc3O)nc(C)c2cc1OC | 19.4% |

| Compound | activity change, negative = inhibition |
| --- | --- |
| Cc1ccc(C(=O)N2CCN(c3ccc(NC(=O)c4ccc(Br)o4)cc3)CC2)cc1 | 131% |
| O=C(Cc1ccccc1)N1CCN(c2ccc([N+](=O)[O-])cc2)CC1 | 148% |
| O=C(CN1CCC(n2nnc3cc(F)ccc32)CC1)NCc1ccco1 | 103% |
| C[C@@H]1CN([C@@H](C)CO)C(=O)c2c(c3ccccc3n2C)-c2ccccc2CO[C@@H]1CN(C)C(=O)Nc1ccc(F)cc1 | 137% |
| Cc1cc(C)c2nc(N(CCCN(C)C)C(=O)c3ccc(S(=O)(=O)N4CCCCCC4)cc3)sc2c1 | 96% [at 10 µM] |
| CN1c2ccccc2C2(C)CCCC3=Cc4cccc([N+](=O)[O-])c4OC312 (stereo unspecified) | 99.6% |
| O=C(Cc1ccccc1)Nc1ccc(NC(=O)c2cccs2)cc1 | 176% |
| Cc1cccc(C(=O)Nc2ccc(C(=O)/C=C/c3cccnc3)cc2)c1 | 123% [at 10 µM] |
| O=C(CS(=O)CC(=O)Nc1cccc2c1CCCC2)Nc1ccc(F)cc1 (stereo unspecified) | 107% |
| CNC(=O)c1nnsc1S(=O)c1ccc(Cl)cc1 (stereo unspecified) | 47.6% [at 10 µM] |
| Clc1ccc(-c2nnc(-c3ccccc3)nc2N2CCSCC2)cc1 | 44.6% |
| Nc1c(C(=O)Nc2ccccc2)c2nc3ccccc3nc2n1CCCN1CCOCC1 | 67.9% [at 10 µM] |
| CC(=O)NC(c1cccc(F)c1)c1nc(-c2cccc(C(C)C)c2)cs1 (stereo unspecified) | 41% |
| COc1cc2nc(SCc3c(C)noc3C)n(CCC3=CCCCC3)c(=O)c2cc1OC | 106% |
| c1ccc(N2CCN(c3ccccc3)C2c2ccncc2)cc1 | 55.4% |
| CCC(CC)C(=O)c1c[nH]c(C(=O)NCc2ccccc2)c1 | 126% |
| CCOC(=O)C1CCCN(S(=O)(=O)c2ccc3c(c2)NC(=O)CO3)C1 (stereo unspecified) | 150% |
| CCOc1ccc2c(c1)C(C)=CC(C)(C)N2S(=O)(=O)c1ccc(C)cc1 | 41.8% [at 10 µM] |
| O=C1CC(Sc2nnc(-c3ccccc3O)o2)C(=O)N1c1ccccc1 (stereo unspecified) | 49.7% [at 10 µM] |
| CCOC(=O)c1[nH]c(C)c(C(=O)Nc2cc(OC)ccc2OC)c1C | 50.2% |
| CC(=O)c1ccc(N2CCN(c3ccc(S(=O)(=O)NCCN(C)C)cc3[N+](=O)[O-])CC2)cc1 | 79.5% |
| CC(=O)c1ccc(N2CCN(c3ccc(S(=O)(=O)NCCCN(C)C)cc3[N+](=O)[O-])CC2)cc1 | 140% [at 10 µM] |
